Experimental data as given in PubChem BioAssay (Tox21).
Where “and” joins values, the source holds several entries; their conditions need not be identical. Equal entries are not always repeated. Inconclusive results are not listed. Entries that show only a call come without a potency. Some compounds were tested as several samples or in several runs, with calls that do not always agree. Calls of active or inactive are those of the source. Unless noted, calls come from the whole dose curve; as a rule, active = well fitted curve in the direction sought with a large enough effect in the repeat runs; inconclusive = weak or mixed curves; inactive = no such curve, though single readings can be large; an effect the other way counts as inactive or inconclusive.

Key:
[1] = qHTS assay to identify small molecule agonists of the peroxisome proliferator-activated receptor delta (PPARd) signaling pathway - cell viability counter screen (AID 743211); note: nearly all actives have a fitted effect of over 55% in size
How it was run: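 Read-out: CellTiter-Glo luminescence, 30 min RT, measured in the same wells as the beta-lactamase reporter. Cells: GeneBLAzer PPAR delta UAS-bla HEK293H, 3000 cells/well, compound exposure 17 h at 37C.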

[2] = qHTS assay to identify small molecule agonists of the farnesoid-X-receptor (FXR) signaling pathway - cell viability counter screen (AID 743218); note: nearly all actives have a fitted effect of over 45% in size
How it was run: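 In GeneBLAzer FXR-UAS-bla HEK 293T cells, compounds act for 16 h at 37 C. Cell viability is then scored in the reporter wells by CellTiter-Glo, 30 min at RT, luminescence.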

[3] = qHTS assay to identify small molecule antagonists of the farnesoid-X-receptor (FXR) signaling pathway - cell viability counter screen (AID 743221; active = well fitted cell-killing curve with a large enough effect in the repeat runs, not every such curve was filed as active; note: nearly all actives have a fitted effect of over 50% in size)
How it was run: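 HEK 293T FXR-bla cells, 5 h pre-incubation; compound + CDCA 50 uM final, 16 h, 37 C; beta-lactamase FRET read first, then CellTiter-Glo luminescence, 30 min RT.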

[4] = biological target: Vitamin D3 receptor (Homo sapiens) (UniProt P11473); assay: qHTS assay to identify small molecule agonists of the vitamin D receptor (VDR) signaling pathway (AID 743222; calls by dose curve)
How it was run: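 Agonist activity measured in VDR-bla reporter cells. Exposure 16 h, 37C, 5% CO2; detection by B/G FRET substrate, 2 h RT.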

[5] = biological target: Vitamin D3 receptor (Homo sapiens) (UniProt P11473); assay: qHTS assay to identify small molecule antagonists of the vitamin D receptor (VDR) signaling pathway (AID 743223; active = well fitted inhibition curve with a large enough effect in the signal ratio in the repeat runs, not every such curve was filed as active; the % refers to the signal ratio)
How it was run: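 Beta-lactamase reporter read-out: FRET substrate fluorescence after 2 h at room temperature, following 16 h exposure of VDR-bla cells to test compound plus 3 nM (final) 1alpha,25-dihydroxyvitamin D3 agonist at 37C.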

[6] = qHTS assay to identify small molecule antagonists of the vitamin D receptor (VDR) signaling pathway - cell viability counter screen (AID 743225); note: nearly all actives have a fitted effect of over 50% in size
How it was run: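 Viability counter screen run in the same wells as the beta-lactamase reporter assay: HEK 293T VDR-UAS-bla cells, 16 h compound exposure at 37C with 3 nM (final) 1-alpha,25-dihydroxyvitamin D3. CellTiter-Glo luminescence, 30 min, room temperature.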

[7] = qHTS assay to identify small molecule agonists of the endoplasmic reticulum stress response signaling pathway (AID 1159516; active = well fitted activation curve with a large enough effect in the signal ratio in the repeat runs, not every such curve was filed as active; the % refers to the signal ratio)
How it was run: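 ER stress element reporter (bla) in HeLa. 1,500 cells/well, overnight attachment; 5 hr compound; 2 hr RT substrate; dual-emission fluorescence.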

[8] = qHTS assay to identify small molecule agonists of the endoplasmic reticulum stress response signaling pathway - cell viability counter screen (AID 1159517; calls by dose curve;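 note: HeLa cells carrying an ER stress response element beta-lactamase reporter; series mostly up to about 61 µM; nearly all actives have a fitted effect of over 50% in size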)
How it was run: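 Counter-screen wells were identical to the reporter wells. Cells were plated at 1,500 per well and dosed for 5 hr, then read for luminescence 30 min after CellTiter-Glo addition.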

[9] = qHTS assay to identify small molecule antagonists of the retinoid-related orphan receptor gamma (ROR-gamma) signaling pathway - cell viability counter screen (AID 1159520); note: nearly all actives have a fitted effect of over 50% in size
How it was run: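 Tet-on ROR gamma CHO cells were given compounds for 2 hr, then doxycycline hyclate at 1 uM final, and incubated 16 hr at 37 C. Viability was measured as ATP content by CellTiter-Glo luminescence.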

[10] = qHTS assay to identify small molecule agonists of the AP-1 signaling pathway - cell viability counter screen (AID 1159525; calls by dose curve; note: nearly all actives have a fitted effect of over 55% in size)
How it was run: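 AP-1-bla ME-180 cells in Opti-MEM with 0.5% dialyzed FBS, compound exposure 5 h at 37 C in 15-point titration. Viability read in the same wells as ATP content by CellTiter-Glo luminescence, normalised to tetra-n-octylammonium bromide and DMSO controls.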

[11] = qHTS assay to identify small molecule agonists of the AP-1 signaling pathway (AID 1159526; calls by dose curve)
[12] = biological target: Retinoic acid receptor RXR-alpha (Homo sapiens) (UniProt P19793); assay: qHTS assay to identify small molecule agonists of the RXR signaling pathway (AID 1159527; calls by dose curve; note: nearly all actives have a fitted effect of over 35% in size)
How it was run: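 Agonist mode; 9-cis retinoic acid positive control. HEK 293T UAS-bla reporter cells, 2% charcoal-stripped FBS, 16 hr compound exposure at 37 C/5% CO2. LiveBLAzer B/G FRET substrate 2 hr RT; ex 405, em 460/530 nm.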

[13] = qHTS assay to identify small molecule antagonists of the peroxisome proliferator-activated receptor delta (PPARd) signaling pathway - cell viability counter screen (AID 743213); note: nearly all actives have a fitted effect of over 50% in size
How it was run: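 Cytotoxicity counter screen: CellTiter-Glo luminescence read 30 min after addition, in the same wells as the reporter assay. There, PPARd UAS-bla HEK293H cells (3000/well) were treated 17 h at 37 C with compound and 300 nM L165041.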

[14] = biological target: Peroxisome proliferator-activated receptor delta (Homo sapiens) (UniProt Q03181); assay: qHTS assay to identify small molecule agonists of the peroxisome proliferator-activated receptor delta (PPARd) signaling pathway (AID 743212; calls by dose curve)
How it was run: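 Quantitative high-throughput agonist screen in a HEK293H beta-lactamase reporter line under UAS control. Compounds in DMSO, at 37 C. Fluorescence read after 2 h with FRET substrate at room temperature.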

[15] = biological target: Peroxisome proliferator-activated receptor delta (Homo sapiens) (UniProt Q03181); assay: qHTS assay to identify small molecule antagonists of the peroxisome proliferator-activated receptor delta (PPARd) signaling pathway (AID 743215; active = well fitted inhibition curve with a large enough effect in the signal ratio in the repeat runs, not every such curve was filed as active; the % refers to the signal ratio;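 note: cells stimulated with agonist L165041 at 300 nM final during compound exposure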; note: potency is the fitted concentration of half-maximal effect)
How it was run: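 Antagonist-mode beta-lactamase reporter screen: HEK293H cells with UAS-bla under PPARd control, stimulated by 300 nM L165041 (final) alongside test compound for 17 h at 37 C, then FRET fluorescence after 2 h substrate incubation.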

[16] = biological target: Nuclear receptor ROR-gamma (Homo sapiens) (UniProt P51449); assay: qHTS assay to identify small molecule antagonists of the retinoid-related orphan receptor gamma (ROR-gamma) signaling pathway (AID 1159521)
How it was run: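 Luminescence readout (ONE-Glo, 30 min RT) after 16 h doxycycline induction; loss of signal scored as antagonism. CHO cells with TET-inducible RORγ and RORE-LUC reporter; compounds added 2 h before 1 uM final doxycycline.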

[17] = qHTS assay to identify small molecule agonists of the vitamin D receptor (VDR) signaling pathway - cell viability counter screen (AID 743224)
How it was run: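 VDR-bla cell line, quantitative HTS format; 16 h compound incubation (37C, 5% CO2); ATP-based CellTiter-Glo luminescence measured in the reporter assay wells.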

[18] = biological target: Bile acid receptor (Homo sapiens) (UniProt Q96RI1); assay: qHTS assay to identify small molecule antagonists of the farnesoid-X-receptor (FXR) signaling pathway (AID 743217; active = well fitted inhibition curve with a large enough effect in the signal ratio in the repeat runs, not every such curve was filed as active; the % refers to the signal ratio)
How it was run: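 Beta-lactamase reporter under UAS control in HEK 293T cells; compound exposure 16 h at 37 °C in the presence of chenodeoxycholic acid (50 uM final); signal from B/G FRET substrate after 2 h at room temperature.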

[19] = biological target: Bile acid receptor (Homo sapiens) (UniProt Q96RI1); assay: qHTS assay to identify small molecule agonists of the farnesoid-X-receptor (FXR) signaling pathway (AID 743220; active = well fitted activation curve with a large enough effect in the signal ratio in the repeat runs, not every such curve was filed as active; the % refers to the signal ratio)
How it was run: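 Beta-lactamase reporter under UAS control in GeneBLAzer FXR HEK 293T cells (5000/well) measured with LiveBLAzer FRET substrate after 2 h at room temperature. Compound exposure lasted 16 h at 37C.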

Chain of Peroxisome proliferator-activated receptor delta (Homo sapiens) (Q03181 whole entry, looked up): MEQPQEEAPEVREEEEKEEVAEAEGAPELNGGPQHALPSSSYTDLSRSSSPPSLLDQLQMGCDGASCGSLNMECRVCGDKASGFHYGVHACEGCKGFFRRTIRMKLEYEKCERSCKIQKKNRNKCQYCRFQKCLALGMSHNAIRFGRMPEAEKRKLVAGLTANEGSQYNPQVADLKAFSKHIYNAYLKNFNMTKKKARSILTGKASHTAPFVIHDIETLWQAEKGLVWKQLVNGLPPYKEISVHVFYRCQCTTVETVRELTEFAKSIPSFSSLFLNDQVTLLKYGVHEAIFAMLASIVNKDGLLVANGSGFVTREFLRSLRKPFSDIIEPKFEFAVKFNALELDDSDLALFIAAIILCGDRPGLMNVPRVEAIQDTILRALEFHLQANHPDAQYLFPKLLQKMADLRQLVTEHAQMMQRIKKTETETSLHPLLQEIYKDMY
Chain of Retinoic acid receptor RXR-alpha (Homo sapiens) (P19793 whole entry, looked up): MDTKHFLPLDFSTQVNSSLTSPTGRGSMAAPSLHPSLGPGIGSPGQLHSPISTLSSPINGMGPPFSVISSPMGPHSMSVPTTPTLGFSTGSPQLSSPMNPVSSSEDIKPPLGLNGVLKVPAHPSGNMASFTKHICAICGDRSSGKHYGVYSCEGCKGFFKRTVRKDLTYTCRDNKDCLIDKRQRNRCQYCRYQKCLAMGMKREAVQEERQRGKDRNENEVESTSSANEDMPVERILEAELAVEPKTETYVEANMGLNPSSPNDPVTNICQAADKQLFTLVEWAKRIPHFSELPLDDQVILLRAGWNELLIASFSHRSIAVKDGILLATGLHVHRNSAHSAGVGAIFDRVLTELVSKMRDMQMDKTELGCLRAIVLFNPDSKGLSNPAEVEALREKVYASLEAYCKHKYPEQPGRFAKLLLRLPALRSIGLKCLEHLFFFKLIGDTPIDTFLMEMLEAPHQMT
Chain of Vitamin D3 receptor (Homo sapiens) (P11473 whole entry, looked up): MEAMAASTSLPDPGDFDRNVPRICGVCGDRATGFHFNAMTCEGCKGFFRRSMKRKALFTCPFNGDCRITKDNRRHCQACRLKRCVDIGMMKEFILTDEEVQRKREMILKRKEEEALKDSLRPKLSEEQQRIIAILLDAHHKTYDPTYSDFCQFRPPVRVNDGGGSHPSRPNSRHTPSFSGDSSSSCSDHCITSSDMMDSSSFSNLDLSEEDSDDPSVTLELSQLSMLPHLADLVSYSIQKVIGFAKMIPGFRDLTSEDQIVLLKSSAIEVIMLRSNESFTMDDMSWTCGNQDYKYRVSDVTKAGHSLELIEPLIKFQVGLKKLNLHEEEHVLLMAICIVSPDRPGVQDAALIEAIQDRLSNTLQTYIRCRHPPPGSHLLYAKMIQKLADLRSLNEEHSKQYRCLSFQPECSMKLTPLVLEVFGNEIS
Chain of Bile acid receptor (Homo sapiens) (Q96RI1 whole entry, looked up): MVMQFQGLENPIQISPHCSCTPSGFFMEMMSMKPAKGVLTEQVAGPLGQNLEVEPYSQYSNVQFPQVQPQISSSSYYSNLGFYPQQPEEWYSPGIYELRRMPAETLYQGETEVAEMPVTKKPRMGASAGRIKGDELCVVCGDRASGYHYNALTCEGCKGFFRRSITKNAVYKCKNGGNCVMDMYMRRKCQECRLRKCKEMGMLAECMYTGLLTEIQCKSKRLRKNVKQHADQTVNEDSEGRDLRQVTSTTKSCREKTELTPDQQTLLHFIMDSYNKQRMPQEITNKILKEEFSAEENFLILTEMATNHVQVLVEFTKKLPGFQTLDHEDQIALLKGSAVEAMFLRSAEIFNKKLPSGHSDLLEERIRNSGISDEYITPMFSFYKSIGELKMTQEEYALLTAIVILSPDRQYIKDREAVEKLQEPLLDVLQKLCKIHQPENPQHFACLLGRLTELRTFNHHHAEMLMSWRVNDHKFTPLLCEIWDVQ

| SMILES | Potency [1] | Potency [2] | Potency [3] | Potency [4] | Potency [5] | Potency [6] | outcome [7] | Potency [8] | Potency [9] | Potency [10] | Potency [11] | Potency [12] | Potency [13] | Potency [14] | Potency [15] | Potency [16] | Potency [17] | Potency [18] | Potency [19] |
| --- | --- | --- | --- | --- | --- | --- | --- | --- | --- | --- | --- | --- | --- | --- | --- | --- | --- | --- | --- |
| C/C=C(\C)C(=O)OCc1ccccc1 | inactive | inactive | inactive | inactive | inactive | inactive | inactive | inactive | inactive | inactive | inactive | inactive |  |  |  |  |  |  |  |
| C1CCCC1 | inactive | inactive | inactive | inactive | inactive | inactive | inactive | inactive | inactive | inactive | inactive | inactive | inactive |  |  |  |  |  |  |
| Cc1cc(N)c(S(=O)(=O)O)cc1Cl | inactive | inactive | inactive | inactive | inactive | inactive | inactive | inactive | inactive | inactive | inactive | inactive | inactive | inactive | inactive |  |  |  |  |
| CCC(N)(CO)CO | inactive | inactive | inactive | inactive | inactive | inactive | inactive | inactive | inactive | inactive | inactive | inactive |  | inactive | inactive | inactive |  |  |  |
| c1ccc(CSCc2ccccc2)cc1 | inactive | inactive | inactive | inactive | inactive | inactive | inactive | inactive | inactive | inactive | inactive | inactive | inactive | inactive | inactive | inactive | inactive |  |  |
| O=c1cc(-c2ccc(O)cc2)oc2cc(O)cc(O)c12 | inactive | inactive | inactive |  |  | inactive | inactive | inactive | inactive | inactive |  |  | inactive | inactive | inactive and 17.4 µM (active) |  | inactive |  |  |
| C[n+]1ccn(Cc2ccccc2)c1 | inactive | inactive |  | inactive | inactive | inactive | inactive | inactive | inactive |  | inactive | inactive | inactive |  |  | inactive | inactive | inactive | inactive |
